The list is not random: actives were taken first. Their share in the collection is about 1.6%.
KCNQ2 block = KCNQ2 (rat) channel inhibition; O88943; hit rate 1.1% among 310,000; CHO-K1 KCNQ2, FluxOR thallium flux, 20 min; hits give low values; B-score at 10 µM;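 active = fluorescence ratio B-score at most minus 3 library SDs, with starting brightness B-score within 2 library SDs, cut at about -5.5 in these data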
KCNQ2 enhance = potentiators of rat KCNQ2 potassium channel; CHO-K1 KCNQ2, FluxOR thallium flux fluorescence; hits give high values; B-score at 10 µM; hit rate 0.54% among 310,000;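 active = fluorescence ratio B-score at least 3 SD of library B-scores, with initial fluorescence B-score within 3 of them, cut at about 5.3 in these data; same plate scores as AID 2156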;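 note: B-score of peak minus minimum over baseline fluorescence ratio after K+ and Tl+ stimulus; positive B-score means potentiation of KCNQ2 with more thallium influx and brighter signal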
KCNQ2 block conf = confirmation of rat KCNQ2 potassium channel inhibitors. hit rate 57% among 1,000. KCNQ2-expressing cells, thallium flux, inhibition; hits give low values. shares compounds with KCNQ2 block. AID 493025. activity change, negative = inhibition, % at 10 µM
KCNQ1 spec = KCNQ2 inhibitor that also affects human KCNQ1 channel; shares compounds with KCNQ2 block; KCNQ1-expressing cells, FluxOR thallium flux fluorescence; hits give low values; activity change, negative = inhibition, % at 10 µM; hit rate 15% among 1,000;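 active = activity change at least 3 SD of negative controls below their mean in both duplicate wells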;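 note: CHO cells stably transfected with KCNQ1 and depolarized by potassium stimulus; peak minus minimum fluorescence over baseline after thallium addition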
Target sequence (P51787 whole entry, looked up): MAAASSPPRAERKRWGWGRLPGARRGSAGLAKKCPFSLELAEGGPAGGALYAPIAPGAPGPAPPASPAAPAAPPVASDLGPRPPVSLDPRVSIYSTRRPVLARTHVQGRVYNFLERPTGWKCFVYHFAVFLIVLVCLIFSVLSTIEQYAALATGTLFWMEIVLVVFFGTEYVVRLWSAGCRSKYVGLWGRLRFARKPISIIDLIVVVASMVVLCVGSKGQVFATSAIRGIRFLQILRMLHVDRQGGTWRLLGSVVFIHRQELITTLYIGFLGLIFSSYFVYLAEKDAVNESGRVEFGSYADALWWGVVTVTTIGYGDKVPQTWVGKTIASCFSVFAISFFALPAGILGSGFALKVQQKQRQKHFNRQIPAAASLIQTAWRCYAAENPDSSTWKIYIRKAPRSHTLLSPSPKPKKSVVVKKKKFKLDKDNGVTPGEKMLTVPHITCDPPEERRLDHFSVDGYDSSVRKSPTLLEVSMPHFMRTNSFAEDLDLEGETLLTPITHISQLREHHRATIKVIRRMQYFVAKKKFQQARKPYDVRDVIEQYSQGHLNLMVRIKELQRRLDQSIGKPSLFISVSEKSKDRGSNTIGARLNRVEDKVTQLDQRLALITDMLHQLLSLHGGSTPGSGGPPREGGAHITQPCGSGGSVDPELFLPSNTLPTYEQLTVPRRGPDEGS
CHO Tl ctr = KCNQ2 inhibitor counter-screen hit in parental CHO cells; AID 493029; thallium flux counter-screen; hits give low values; hit rate 14% among 1,000; shares compounds with KCNQ2 block; activity change, % at 10 µM
KCNQ2 patch conf = rat KCNQ2 inhibition confirmed by electrophysiology; shares compounds with KCNQ2 block; KCNQ2-expressing cells, automated patch clamp current; calls only at 10 µM; hit rate 49% among 550; AID 588531
A number is an active result; n = inactive; x = no result shown; + = active, no number. Unless noted, the rule behind the calls is not given here.

SMILES	KCNQ2 block	KCNQ2 enhance	KCNQ2 block conf	KCNQ1 spec	CHO Tl ctr	others
Cc1ccc(S(=O)(=O)N(C)C)cc1NC(=O)COC(=O)c1ccc(Cl)cc1	n	n	x	x	x
CC(NS(=O)(=O)c1ccccc1)C(=O)Nc1ccc2c(c1)OCCO2 (configuration not stated)	n	x	x	x	x
Cc1noc(C)c1CSCC(=O)Nc1ccc(S(=O)(=O)C(F)F)cc1	n	n	x	x	x
Cc1ccc(N2C(=O)N(CC(=O)NCc3ccccc3Cl)C(=O)C2C)cc1 (configuration not stated)	-6.6	n	-28%	n	n	KCNQ2 patch conf=+
O=C(O)c1ccc(NC(=O)c2ccccc2NC(=O)c2ccccc2Br)cc1	n	n	x	x	x
Cc1cc(Oc2cc(N)cc([N+](=O)[O-])c2)ccc1Cl	n	n	x	x	x
COc1ccc(OCC(=O)NC2CCCN(Cc3ccc(Cl)cc3)C2)cc1 (configuration not stated)	n	x	x	x	x
COc1ccc(CNC(=O)CN2CCC(NC(=O)c3ccc(OC)cc3)CC2)cc1	n	x	x	x	x
CCn1c(SC(C)C(=O)NC2CCCc3ccccc32)nnc1-c1cccs1 (configuration not stated)	-8.4	n	n	n	n
COCCNC(=O)/C=C/c1c(Cl)cccc1Cl	n	x	x	x	x
CC(=O)c1ccc(NC(=O)CSc2ccc3nnc(-c4cccnc4)n3n2)cc1	n	n	x	x	x
Cc1ccc(C(=O)N/C(=C\c2ccc(-c3ccc(Cl)cc3)o2)C(=O)NCCCN(C)C)cc1	-7.2	n	-18%	n	n
Cc1c(N=Cc2cccs2)c(=O)n(-c2ccccc2)n1C	n	x	x	x	x
CCc1ccc(N(CC(=O)N2CCCCCC2)S(C)(=O)=O)cc1	n	x	x	x	x
CCOC(=O)c1c(NC(=O)c2ccccc2N(C)S(=O)(=O)c2ccccc2)sc2c1CCCC2	n	x	x	x	x
Cc1nn(C)c(C(=O)Sc2cccc(Cl)c2)c1[N+](=O)[O-]	-9.67	n	-47.0%	-49.5%	-34.5%	KCNQ2 patch conf=n
CCOc1ccc(OCCOC(=O)CNC(=O)c2ccc(Cl)cc2Cl)cc1	n	x	x	x	x
CCOc1ccccc1NC(=O)C(OC(=O)c1ccc(O)cc1)c1ccccc1 (configuration not stated)	n	x	x	x	x
COc1cccc(N2CC(C(=O)Nc3nnc(SCCC4OCCO4)s3)CC2=O)c1 (configuration not stated)	n	x	x	x	x
O=c1[nH]cnc2scc(-c3ccc(-c4ccccc4)cc3)c12	n	x	x	x	x
CN(C)S(=O)(=O)c1cccc(NC(=O)CN2C(=O)C3C4C=CC(C4)C3C2=O)c1 (configuration not stated)	n	x	x	x	x
O=C(Nc1nc(-c2ccccc2)cs1)C1CCCCN1S(=O)(=O)c1ccccc1 (configuration not stated)	n	x	x	x	x
Cc1ccc(C(CCN(Cc2ccccc2)C(=O)c2ccco2)c2ccco2)cc1 (configuration not stated)	-8	n	-27%	n	n	KCNQ2 patch conf=n
O=C1c2ccccc2C(Nc2ccc(S(=O)(=O)N3CCCCCC3)cc2)N1c1ccccn1 (configuration not stated)	n	x	x	x	x
COc1cc(/C=N/N=C(N)N)ccc1OCc1ccccc1Cl	-10	n	-26%	n	n	KCNQ2 patch conf=n
SMILES	KCNQ2 block	KCNQ2 enhance	KCNQ2 block conf	KCNQ1 spec	CHO Tl ctr	others
N#Cc1c(NC2CCCCC2)nc(-c2ccco2)c2c1CCCC2	-7	n	-34%	n	n	KCNQ2 patch conf=n
COc1ccc(OCC(=O)NC(=S)N2CCCc3ccccc32)cc1	n	x	x	x	x
O=C(CSCc1ccccc1)NCCc1ccc(F)cc1	n	n	x	x	x
C=CCc1cccc(/C=N/NC(=O)c2ccccc2OC)c1O	n	n	x	x	x
Cc1ccc(OCC(O)CN2CCOCC2)cc1C (configuration not stated)	n	n	x	x	x
Oc1c(Cl)cc(Cl)cc1CNn1cnnc1	n	x	x	x	x
O=C(NC1CCCCC1)N(Cc1ccccc1)Cc1ccco1	-8.1	n	n	n	n
Cc1cc(NCc2ccccc2)nc2ccccc12	n	n	x	x	x
Cc1ccccc1CNC(=O)C1CCC(=O)N(C2CCCCCC2)C1 (configuration not stated)	n	n	x	x	x
CCc1ccc(OCC(=O)N2CCN(c3ccccn3)CC2)c(Br)c1	n	n	x	x	x
CC1(C)CC(=O)C=C(Nc2ccc(Cl)c(Br)c2)C1	n	n	x	x	x
Cc1ccc(NC(=O)CS(=O)c2ccccc2N)c(C)c1 (configuration not stated)	n	x	x	x	x
O=C(c1ccco1)N(Cc1ccc(Cl)cc1)Cc1ccco1	n	x	x	x	x
CCC(C)Sc1cccc(-c2nc3cc(C)ccn3c2NCc2ccccc2)c1 (configuration not stated)	-6.7	n	n	n	n
O=C(N/N=C/c1ccccc1)c1sccc1OCc1ccc(F)cc1	-6.8	n	n	n	n
CCN1CCN(CCNC(=O)c2ccc(/C=C3/Sc4ccccc4N(Cc4ccccc4C)C3=O)cc2)CC1	-13	n	n	n	n
COc1ccc(Cl)cc1NC(=O)C(C)N(C)Cc1ccc(C(F)(F)F)cc1 (configuration not stated)	-6.8	n	-45%	-52%	-39%	KCNQ2 patch conf=n
COc1cc([N+](=O)[O-])cc(/C=N/NC(=O)C(C)Nc2cccc3ccccc23)c1O (configuration not stated)	n	n	x	x	x
O=C1c2ccccc2C(O)(c2ccccc2)N1CCc1ccccc1 (configuration not stated)	-8.4	n	-24%	n	n	KCNQ2 patch conf=+
CCN(CC)C(=O)C1c2ccccc2Oc2ccccc21	n	x	x	x	x
CC(=O)NCCOc1cccc2ccccc12	n	n	x	x	x
Cc1ccccc1OCC(O)CN(Cc1ccccc1O)C1CCCCC1 (configuration not stated)	-7.4	n	-28%	n	n	KCNQ2 patch conf=+
Cc1ccccc1CNC(=O)c1ccccc1N(C)S(=O)(=O)c1ccccc1	-6.7	n	-40%	-36%	-28%	KCNQ2 patch conf=+
O=C(NNC(=S)Nc1ccccc1C(F)(F)F)c1ccc(Br)o1	n	n	x	x	x
CC(=O)N(CCC(Cc1ccccc1)c1ccc2c(c1)OCO2)Cc1ccccc1F (configuration not stated)	-7.2	n	-35%	n	n	KCNQ2 patch conf=n
SMILES	KCNQ2 block	KCNQ2 enhance	KCNQ2 block conf	KCNQ1 spec	CHO Tl ctr	others
O=C(c1ccccc1F)N(Cc1nc2ccccc2c(=O)[nH]1)C1CCCC1	n	n	x	x	x
COc1ccc(C)cc1NS(=O)(=O)c1ccc(NS(=O)(=O)c2ccc(NC(C)=O)cc2)cc1	n	n	x	x	x
N#CCCN1CCCN(CCC#N)CCN(CCC#N)CCCN(CCC#N)CC1	n	x	x	x	x
Cc1cc(Cl)ccc1OC(C)C(=O)NCCCCc1ccccc1 (configuration not stated)	-7.3	n	-32%	n	n	KCNQ2 patch conf=+
O=C(Nc1ccccc1N1CCN(C(=O)c2ccccc2)CC1)c1ccc(Cl)cc1	n	x	x	x	x
O=C(CCc1ccccc1)NC1CCSC1=O (configuration not stated)	n	n	x	x	x
O=C(O)CNC(=O)c1ccc(NC(=O)/C(=C/c2ccccc2)NC(=O)c2ccccc2)cc1	n	n	x	x	x
Cc1ccc(NC2=C(C(=O)c3ccccc3)N(C)S(=O)(=O)c3ccccc32)cc1	-11.9	n	-27.5%	n	n	KCNQ2 patch conf=n
CCc1c(C)sc2nc3c(C(=O)N4CCOCC4)cc(C(=O)c4cc(F)ccc4O)cn3c(=O)c12	-8.5	n	-24%	n	n	KCNQ2 patch conf=+

Screens from PubChem BioAssay.
